# Test results from PubChem BioAssay.
# Active and inactive are the calls of the source. Unless noted, no rule for the calls is given here.
# Experiments:
# [1] = compounds binding Alexa647 anti-His antibody – biochemical, small-molecule microarray, 635 nm fluorescence, artefact control for SMM control protein annotation, primary screen (AID 1128); settings: higher = more signal;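 also: score merges feature fluorescence with signal-to-noise for each printed compound spot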
# [2] = test system: Human papillomavirus type 1a E7 protein (residues 1-88); assay: HPV1a E7 small-molecule binders, primary screen, biochemical, small-molecule microarray, residues 1-88, 635 nm (AID 1129); settings: small-molecule microarray binding, fluorescence 635 nm; higher = more signal
# [3] = target: Focal adhesion kinase 1 (Homo sapiens) (UniProt Q05397); assay: PTK2 protein binding on printed compound slides – biochemical, small-molecule microarray, 635/667 nm fluorescence, BSA, DTT, primary screen (AID 1130); settings: 635 nm fluorescence, higher = more signal;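 also: composite of spot emission at 667 nm and signal to noise over triplicate slides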
# [4] = test system: Fibrinogen (Alexa647-labelled); assay: Alexa647-fibrinogen binding to printed small molecules – biochemical, small-molecule microarray, 635/667 nm fluorescence, artefact control for SMM control-protein annotation, profiling panel (AID 1131); settings: fibrinogen-A647 binding fluorescence, higher = more signal;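 also: z-score merges 667 nm fluorescence with per-spot signal-to-noise over triplicate slides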
# [5] = target: Follistatin (Homo sapiens) (UniProt P19883); assay: FST protein binding to printed compounds – biochemical, small-molecule microarray, 635/667 nm fluorescence, primary screen (AID 1132); settings: 635 nm fluorescence, higher = more signal
# [6] = target: Fibroblast growth factor 2 (Homo sapiens) (UniProt P09038); assay: basic fibroblast growth factor binding to printed compounds – biochemical, small-molecule microarray, 635/667 nm fluorescence, primary screen (AID 1133); settings: FGF2, fluorescence 635/667, higher = more signal
# [7] = JC-1 mitochondrial potential readout, lung cancer cells – cell-based, A549, JC-1 fluorescence, basal, 24 h, 100 nL, profiling panel (AID 1138); settings: higher = more signal;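 also: A549 lung adenocarcinoma cells under basal conditions with no added stimulus; test concentration not given here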
# Lefty1 = Lefty1 protein binding to printed compounds – biochemical, small-molecule microarray, 635/667 nm fluorescence, primary screen (AID 1139); settings: fluorescence 635/667, higher = more signal
# [8] = test system: wheat germ agglutinin (Triticum aestivum), Alexa647-labelled; assay: Alexa647-WGA lectin binding to printed small molecules – biochemical, small-molecule microarray, 635/667 nm fluorescence, artefact control for SMM control-protein annotation, profiling panel (AID 1140); settings: WGA-A647 binding, 635 nm fluorescence, higher = more signal;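 also: score merges 667 nm feature emission with signal to noise over triplicate slides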
# [9] = target: Luciferin 4-monooxygenase (Photinus pyralis) (UniProt P08659); assay: inhibition of purified Photinus pyralis luciferase – biochemical, luminescence, purified enzyme, 2006 set, primary screen (AID 1141); settings: purified firefly luciferase, SteadyGlo luminescence, 30 min; higher = more signal, called active from +8 up or from −8 down;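 also: cell-free assay with purified firefly luciferase at 100 ng per well in PBS; test concentration not given here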
# [10] = test system: Wnt5a (protein binding on small-molecule microarray); assay: small molecules binding Wnt5a protein – biophysical, small-molecule microarray, 635/667 nm fluorescence, primary screen (AID 1142); settings: 635 nm fluorescence, higher = more signal;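 also: fluorescence read at 667 nm with signal to noise per printed feature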
# [11] = ATP-based viability of Huh7 replicon cells – cell-based, CellTiter-Glo luminescence, basal, 48 h, cytotoxicity control for HCV replication inhibitor project, primary screen (AID 1143); settings: higher = more signal, called active from +8 up or from −8 down;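 also: Huh7 hepatoma cells carrying a hepatitis C replication reporter with no stimulus; test concentration not given here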
# [12] = Pseudomonas biofilm growth suppression – PAO1 strain, BacTiter-Glo luminescence, LB-PBS, primary screen (AID 1144); settings: P. aeruginosa PAO1 biofilm, 12 h, higher = more signal
# [13] = basal CRE-LacZ reporter activity in PC12 – cell-based, unstimulated, primary screen (AID 1145); settings: no forskolin, luminescence, 4.5 h, higher = more signal, called active from +8 up or from −8 down
# [14] = forskolin-driven CRE-LacZ activity in PC12 – cell-based, CRE-LacZ reporter, forskolin-stimulated, primary screen (AID 1146); settings: luminescence, 4.5 h, higher = more signal, called active from +8 up or from −8 down;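 also: PC12 cells with 6xCRE LacZ reporter stimulated by forskolin 10 µM; beta-galactosidase reporter signal reflecting CREB driven transcription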
# [15] = target: Streptavidin (Streptomyces avidinii) (UniProt P22629); assay: compounds binding control protein streptavidin – biophysical, small-molecule microarray, 635/667 nm fluorescence, artefact control for SMM compound annotation, primary screen (AID 1147); settings: higher = more signal;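 also: signal reflects streptavidin binding to arrayed compounds as a control protein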
# [16] = probe aInhba binding on compound microarray – biochemical, small-molecule microarray, 635/667 nm fluorescence, primary screen (AID 1148); settings: higher = more signal;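 also: score merges 667nm spot fluorescence with signal-to-noise for antibody binding to printed compounds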
# Torsin-1A (Homo sapiens) [17] = target: Torsin-1A (Homo sapiens) (UniProt O14656); assay: TOR1A wild-type binding on microarray – cell lysate, small-molecule microarray, lysate, 635/667 nm, primary screen (AID 1149); settings: COS7 hTOR1A-WT lysate, 635 nm fluorescence, higher = more signal
# Torsin-1A (Homo sapiens) [18] = target: Torsin-1A (Homo sapiens) (UniProt O14656); assay: torsin A mutant lysate binding on microarrays – cell lysate, small-molecule microarray, COS7 lysate, 635/667 nm fluorescence, primary screen (AID 1150); settings: COS7 hTOR1A mutant lysate, 635 nm fluorescence, higher = more signal;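 also: score pools 667 nm emission and signal to noise measuring lysate protein binding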
# [19] = test system: Sonic hedgehog protein (Shh); assay: Sonic hedgehog microarray binding compounds – biochemical, small-molecule microarray, 635/667 nm fluorescence, primary screen (AID 1151); settings: 635 nm fluorescence, higher = more signal;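 also: Shh protein binding to compounds spotted on small-molecule microarray slides; score combines spot fluorescence intensity with signal-to-noise across triplicate slides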
# Torsin-1A (Homo sapiens), sequence (O14656 whole entry, looked up): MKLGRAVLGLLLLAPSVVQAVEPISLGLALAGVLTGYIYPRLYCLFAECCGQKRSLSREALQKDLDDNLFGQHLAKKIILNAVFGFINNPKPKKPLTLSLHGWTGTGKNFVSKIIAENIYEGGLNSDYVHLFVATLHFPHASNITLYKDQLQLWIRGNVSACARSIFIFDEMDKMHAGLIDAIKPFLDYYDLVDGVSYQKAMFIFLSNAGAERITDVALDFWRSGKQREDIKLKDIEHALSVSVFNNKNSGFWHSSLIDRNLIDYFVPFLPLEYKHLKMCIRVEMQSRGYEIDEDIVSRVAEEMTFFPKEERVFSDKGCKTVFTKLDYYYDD
# Follistatin (Homo sapiens), sequence (P19883 whole entry, looked up): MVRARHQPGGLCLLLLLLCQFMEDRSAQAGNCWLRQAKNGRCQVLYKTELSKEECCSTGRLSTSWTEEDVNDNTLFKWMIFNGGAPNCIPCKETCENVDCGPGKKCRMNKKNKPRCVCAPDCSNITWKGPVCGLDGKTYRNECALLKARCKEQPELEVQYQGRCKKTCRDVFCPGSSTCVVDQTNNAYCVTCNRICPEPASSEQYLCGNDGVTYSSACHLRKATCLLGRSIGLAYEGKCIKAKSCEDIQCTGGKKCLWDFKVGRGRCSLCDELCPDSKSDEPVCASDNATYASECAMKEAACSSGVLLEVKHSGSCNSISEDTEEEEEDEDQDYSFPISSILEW
# Focal adhesion kinase 1 (Homo sapiens), sequence (Q05397 whole entry, looked up): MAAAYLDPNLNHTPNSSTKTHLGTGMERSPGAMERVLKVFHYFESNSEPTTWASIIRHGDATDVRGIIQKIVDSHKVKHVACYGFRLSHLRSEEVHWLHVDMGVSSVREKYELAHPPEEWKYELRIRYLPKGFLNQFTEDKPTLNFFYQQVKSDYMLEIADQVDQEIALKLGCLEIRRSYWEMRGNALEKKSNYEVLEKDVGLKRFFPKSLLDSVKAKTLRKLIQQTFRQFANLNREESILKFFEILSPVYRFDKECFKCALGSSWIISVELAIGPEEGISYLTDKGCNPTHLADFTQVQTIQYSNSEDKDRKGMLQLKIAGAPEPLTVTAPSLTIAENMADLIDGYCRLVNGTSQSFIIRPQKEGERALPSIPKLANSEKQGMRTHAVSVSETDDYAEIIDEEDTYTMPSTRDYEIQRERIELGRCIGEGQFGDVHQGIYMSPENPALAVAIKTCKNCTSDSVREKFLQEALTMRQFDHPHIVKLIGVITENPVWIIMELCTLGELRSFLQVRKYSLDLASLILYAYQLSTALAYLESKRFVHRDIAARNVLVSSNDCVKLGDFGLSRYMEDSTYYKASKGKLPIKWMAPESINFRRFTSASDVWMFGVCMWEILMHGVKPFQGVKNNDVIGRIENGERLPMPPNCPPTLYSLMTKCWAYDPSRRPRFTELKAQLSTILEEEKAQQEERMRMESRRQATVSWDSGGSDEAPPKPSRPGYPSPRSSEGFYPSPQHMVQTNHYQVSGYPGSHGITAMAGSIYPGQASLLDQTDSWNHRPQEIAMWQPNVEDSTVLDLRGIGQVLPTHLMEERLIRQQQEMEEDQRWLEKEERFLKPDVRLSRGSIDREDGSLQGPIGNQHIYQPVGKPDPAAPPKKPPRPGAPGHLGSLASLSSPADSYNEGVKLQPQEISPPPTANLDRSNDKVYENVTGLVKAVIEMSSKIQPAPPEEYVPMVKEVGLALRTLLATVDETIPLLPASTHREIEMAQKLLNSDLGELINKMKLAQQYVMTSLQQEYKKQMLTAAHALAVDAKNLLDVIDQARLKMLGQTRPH
# Luciferin 4-monooxygenase (Photinus pyralis), sequence (P08659 whole entry, looked up): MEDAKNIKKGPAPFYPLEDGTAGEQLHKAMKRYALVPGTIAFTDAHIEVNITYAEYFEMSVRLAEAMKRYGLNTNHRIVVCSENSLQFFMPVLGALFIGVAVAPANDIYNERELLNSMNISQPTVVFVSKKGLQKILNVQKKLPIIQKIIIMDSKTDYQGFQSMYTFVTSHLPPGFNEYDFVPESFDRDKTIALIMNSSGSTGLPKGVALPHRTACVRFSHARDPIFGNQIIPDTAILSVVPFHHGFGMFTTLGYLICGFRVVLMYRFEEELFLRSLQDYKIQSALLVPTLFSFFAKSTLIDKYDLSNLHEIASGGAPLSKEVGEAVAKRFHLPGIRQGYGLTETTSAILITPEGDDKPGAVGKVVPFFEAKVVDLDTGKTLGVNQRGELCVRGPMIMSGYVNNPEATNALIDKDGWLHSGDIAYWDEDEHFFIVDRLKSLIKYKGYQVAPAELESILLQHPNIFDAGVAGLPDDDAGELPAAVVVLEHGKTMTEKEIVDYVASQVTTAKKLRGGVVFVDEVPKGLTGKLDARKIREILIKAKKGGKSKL
# Streptavidin (Streptomyces avidinii), sequence (P22629 whole entry, looked up): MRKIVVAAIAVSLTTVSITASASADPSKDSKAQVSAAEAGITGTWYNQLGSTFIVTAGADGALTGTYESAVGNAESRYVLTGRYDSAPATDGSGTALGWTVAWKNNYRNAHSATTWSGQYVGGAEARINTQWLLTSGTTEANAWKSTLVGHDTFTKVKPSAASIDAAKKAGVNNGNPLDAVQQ
# Fibroblast growth factor 2 (Homo sapiens), sequence (P09038 whole entry, looked up): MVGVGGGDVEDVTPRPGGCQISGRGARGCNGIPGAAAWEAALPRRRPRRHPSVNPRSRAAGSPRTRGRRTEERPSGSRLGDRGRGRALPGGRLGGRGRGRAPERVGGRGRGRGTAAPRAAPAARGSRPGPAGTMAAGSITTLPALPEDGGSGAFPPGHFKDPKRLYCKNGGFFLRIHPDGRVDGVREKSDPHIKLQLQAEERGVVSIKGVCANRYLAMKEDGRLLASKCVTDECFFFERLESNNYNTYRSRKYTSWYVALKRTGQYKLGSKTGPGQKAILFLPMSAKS
SMILES,composite z-score [1],composite z-score [2],composite z-score [3],composite z-score [4],composite z-score [5],composite z-score [6],z-score [7],composite z-score (Lefty1),composite z-score [8],z-score [9],composite z-score [10],z-score [11],z-score [12],z-score [13],z-score [14],composite z-score [15],composite z-score [16],composite z-score (Torsin-1A (Homo sapiens) [17]),composite z-score (Torsin-1A (Homo sapiens) [18]),composite z-score [19]
COc1ccc(C#Cc2ccc3c(c2)[C@]2(C(=O)N3)[C@H](C(=O)Nc3nc4ccccc4s3)[C@H]3C(=O)O[C@H](c4ccccc4)[C@H](c4ccccc4)N3[C@@H]2c2ccccc2OCCO)cc1,0.395,1.1,0.446,0.969,1.16,0.0821,-1.98,0.262,0.371,-0.364 (inactive),0.189,-4.68 (inactive),-0.939 (inactive),-0.788 (inactive),-0.369 (inactive),0.689,0.0569,0.076,0.0705,0.912
C#C[C@@H](CC)O[Si](C#CCCCC#N)(C(C)C)C(C)C,2.55,0.0253,0.278,-0.014,-0.295,0.895,0.168,0.232,-0.0711,-0.732 (inactive),0.162,-0.667 (inactive),0.132 (inactive),-0.868 (inactive),4.95 (inactive),-0.0686,-0.0762,0.491,1.69,0.473
O=C1O[C@H](c2ccccc2)[C@H](c2ccccc2)N2[C@H]1[C@@H](C(=O)N1CCCCCCC1)[C@]1(C(=O)Nc3ccc(C#CC4(O)CCCCCC4)cc31)[C@H]2c1ccccc1OCCO,2.25,1.35,3.94,0.713,1.62,0.121,0.589,1.92,1.71,1.03 (inactive),2.32,-3.52 (inactive),-0.41 (inactive),0.335 (inactive),-0.0926 (inactive),4.02,1.97,3.75,3.55,2.09
[N-]=[N+]=NC[C@H](Cc1ccccc1)NC(=O)c1ccccc1,0.568,-0.165,0.161,-0.0208,-0.487,-0.0599,1.21,-0.156,0.736,-0.53 (inactive),-0.022,-0.34 (inactive),0.138 (inactive),0.6 (inactive),-0.308 (inactive),0.148,-0.0695,0.601,0.265,-0.0168
CO[C@H]1O[C@H](CO)[C@@H](OC(=O)CCc2ccccc2)[C@H](OC(=O)c2cc3ccccc3[nH]2)[C@H]1OC(=O)c1cc2ccccc2[nH]1,1.37,1.01,0.332,0.824,1.26,1.31,-0.201,0.845,0.726,-0.105 (inactive),0.156,-5.71 (inactive),-1.99 (inactive),-1.28 (inactive),-1.2 (inactive),-0.0944,0.0391,0.71,0.913,0.832
COc1ccc([Si](C)(C)[C@@H]2[C@@H](CC(=O)N3Cc4ccccc4C[C@H]3CO)O[C@]3(C(=O)N(c4ccccc4)c4ccccc43)[C@H]2C)cc1,2.39,0.957,0.983,0.813,1.36,1.46,0.277,1.04,1.53,0.348 (inactive),0.6,-4.81 (inactive),-0.751 (inactive),2.36 (inactive),0.931 (inactive),0.627,0.128,1.56,0.871,1.47
COc1cccc(/C=C(\C#N)C(=O)Nc2c(C)n(C)n(-c3ccccc3)c2=O)c1,0.352,0.0072,0.268,0.85,0.346,0.365,0.697,0.363,0.713,0.109 (inactive),0.152,-2.45 (inactive),-1.47 (inactive),-0.788 (inactive),-0.821 (inactive),0.841,-0.206,0.217,0.285,0.241
CCOC(=O)C1=CC[C@@H](c2ccccc2)N(S(=O)(=O)c2ccc(C)cc2)[C@H]1c1cccc(OC)c1,0.741,1.15,-0.0106,0.669,0.76,0.356,1.96,-0.245,0.773,1.56 (inactive),-0.134,-2.97 (inactive),0.966 (inactive),-0.424 (inactive),0.576 (inactive),0.717,0.135,0.4,0.314,-0.176
C=CCN1C(=O)[C@@]2(O[C@@H](CCO)[C@H]([Si](C)(C)c3ccc(OC)cc3)[C@H]2C)c2cc(N3CCOC3=O)ccc21,2.38,1.15,0.246,0.768,-0.354,-0.25,-0.658,0.0949,0.486,-1.03 (inactive),-0.0317,-7.42 (inactive),-0.202 (inactive),6.34 (inactive),-3.56 (inactive),0.0828,-0.0695,-0.0921,0.543,-0.285
